Consider 77 molecules from PubChem BioAssay AID540256 (National Center for Advancing Translational Sciences (NCATS), 2011).

The whole screen tested about 300,000 compounds, of which about 3,700 (1.2%) were called active. Entries that show only a call come without a potency. Inconclusive results (about 20%) are left out. The sample holds actives, similar compounds and a random draw of the others, so the mix is not that of the screen. Calls follow the shape of the full dose curve; tested in HEK293 cells.
Potency is read from the fitted curve at half-maximal effect.

The nature of this assay: qHTS for Inhibitors of binding or entry into cells for Lassa Virus. Also: nearly all actives have a fitted effect of over 50% in size. Conditions: Lassa virus pseudotype entry inhibition, cell reporter; series mostly up to 37.9 µM.
As to `CN(O)C(=S)c1ccccc1`, the Potency is 6.31 µM (active).

For the molecule `C/C(=N\NC(=O)c1cc(-c2ccc(O)cc2)nc2ccccc12)c1cccnc1`, the Potency result is “inactive”.

With `Cn1c2ccccc2c2c(C(=O)N3CCN(c4ccc(F)cc4)CC3)cn(C3CCCC3)c(=O)c21`, the Potency was 10 µM (active).

As for `Cc1nnc(SCC(=O)NCc2ccccc2)s1`, the Potency result was “inactive”.

On to `O=C(CC1SC(=Nc2ccccc2F)N(CCN2CCOCC2)C1=O)Nc1ccc(F)cc1F` (configuration not stated), for which the Potency is 11.2 µM (active).

As for `O=C(Nc1ccn(Cc2ccccc2F)n1)c1ccc(COc2ccc(Cl)cc2Cl)o1`, the Potency is 10 µM (active).

On to `NC(=O)C1(Nc2ccccc2Cl)CCCC1`, for which the Potency entry was “inactive”.

For the molecule `CCCn1c(C)cc(-c2csc(NC(=O)CCc3nc4ccccc4c(=O)[nH]3)n2)c1C`, the Potency entry is “inactive”.

Turning to `COc1ccccc1N(CCOc1ccccc1)S(=O)(=O)c1ccccc1`, the Potency entry is “inactive”.

`CC(C)(C)NCC(O)COc1cccc2[nH]c(=O)[nH]c12` (configuration not stated): the Potency result is “inactive”.

As to `CCCN1CCN(C(=O)CCCNC(=O)c2ccc(Cl)cc2)CC1`, the Potency result is “inactive”.

Consider `COc1ccc(N2CCN(CCNC(=O)Nc3cc(Cl)ccc3Cl)CC2)cc1`, for which the Potency result is “inactive”.

For `Cc1cc(C)c2nc(N3CCCC3)c(C#N)cc2c1`, the Potency result was “inactive”.

Turning to `Cc1ccc(SCCC(=O)OCC(=O)Nc2ncc(Cl)cc2Cl)cc1`, the Potency entry is “inactive”.

Consider `CCOC(=O)c1c(-c2cccc(C)c2)csc1NC(=O)c1c(-c2ccccc2)noc1C`, for which the Potency is 0.562 µM (active).

With `CCOC(=O)N1CCN(C(=O)c2ccccc2N(Cc2ccccc2)S(=O)(=O)c2ccc(OC)cc2)CC1`, the Potency was 7.08 µM (active).

For `Cc1ccc(-c2csc(NC(=O)c3cccs3)n2)cc1`, the Potency result was “inactive”.

For the molecule `O=C(Nc1c(Br)cc2c(c1Br)Cc1cc([N+](=O)[O-])ccc1-2)C(Cl)Cl`, the Potency entry was “inactive”.

Consider `COc1ccccc1NS(=O)(=O)c1ccc(C(=O)N2CCN(c3ccccc3O)CC2)cc1`, for which the Potency entry is “inactive”.

With `S=C(NCc1ccc(Cl)cc1)NC1CCCCC1`, the Potency result was “inactive”.

For `Cc1ccc(S(=O)(=O)N2CCC(=O)N([C@H](COCc3ccccc3)C(C)C)CC2)cc1`, the Potency entry is “inactive”.

As to `COC(=O)c1ccccc1NC(=O)c1ccc(COc2ccccc2Cl)o1`, the Potency result was “inactive”.

Regarding `COc1cc(C(=O)CCc2ccc3c(c2)OCO3)cc(OC)c1OC`, the Potency result was “inactive”.

`O=C(Nc1cc(S(=O)(=O)N2CCCCC2)ccc1Cl)C1COc2ccccc2O1` (configuration not stated): the Potency entry was “inactive”.

Take `CCN1CCC(N(Cc2ccc(F)cc2)C(=O)Nc2cc(C)ccc2C)CC1`: the Potency entry is “inactive”.

In the case of `CC/C(=C\c1ccc(Cl)cc1)c1ccncc1`, the Potency result is “inactive”.

In the case of `Cc1cc(C)c(NC(=O)CN2C(=O)c3cccnc3Oc3ccc(Cl)cc32)c(C)c1`, the Potency entry is “inactive”.

On to `CSc1ncc(Sc2ccccc2)c(C(=O)O)n1`, for which the Potency entry was “inactive”.

In the case of `CCOC(=O)N1CCN(C(=O)C2CCCN(c3ncnc4c3sc3cccc(F)c34)C2)CC1` (configuration not stated), the Potency entry was “inactive”.

Take `COc1ccc2nc(N3C(=O)C(O)=C(C(=O)c4ccco4)C3c3ccco3)sc2c1` (configuration not stated): the Potency result was “inactive”.

Regarding `Cc1nc(N2CCOCC2)c2c(C)c(C(=O)Nc3ccc(C(F)(F)F)cc3)sc2n1`, the Potency is 2.24 µM (active).

`C/C(=N\NC(=O)Cc1ccc(Cl)cc1)c1ccccn1`: the Potency was 8.2 µM (active).

As for `OCc1ccc(-c2ccccc2)c(-c2ccccc2)c1`, the Potency entry is “inactive”.

Consider `CCOC(=O)c1csc(CCNC(=O)c2oc3c(Cl)cc(C)cc3c2C)n1`, for which the Potency entry is “inactive”.

For `O=C(Nc1ccc2nc(SCCOc3ccccc3)sc2c1)c1ccco1`, the Potency result is “inactive”.

For the molecule `COc1ccc(CC(=O)NC(C)c2ccc(Cl)c(Cl)c2)cc1S(=O)(=O)N1CCOCC1` (configuration not stated), the Potency entry was “inactive”.

For the molecule `CCOC(=O)c1c(S(=O)(=O)Nc2cccc(Cl)c2)c(C)n(C)c1C`, the Potency entry is “inactive”.

With `Cc1cccc(NC(=S)N2CCC(C(=O)c3ccc(F)cc3)CC2)c1`, the Potency entry was “inactive”.

Turning to `CN(C)S(=O)(=O)c1cccc(NC(=O)COC(=O)/C=C/c2cccs2)c1`, the Potency result is “inactive”.

Regarding `Cc1cccc(C(=O)Nc2nnc(Cc3c[nH]c4ccccc34)s2)c1`, the Potency result is “inactive”.

Consider `Cc1nnc(SCC(=O)N2CCc3ccccc3C2)s1`, for which the Potency result is “inactive”.

With `O=c1c2c(nc3cc(-c4cccc(Cl)c4)[nH]n13)CCCC2`, the Potency is 4.47 µM (active).

Turning to `Cc1ccsc1C(=O)OCC(=O)c1cc(C)n(CC2CCCO2)c1C` (configuration not stated), the Potency is 2.59 µM (active).

Regarding `O=S(=O)(c1ccc(Br)cc1)c1nc(-c2ccccc2)oc1NCc1cccnc1`, the Potency entry is “inactive”.

As to `CCOc1cc(N2CCOCC2)c(OCC)cc1NC(=O)c1cc(C)nc2ccccc12`, the Potency entry was “inactive”.

With `CCC(=O)/C(=C(/O)c1ccccc1)c1nc2ccccc2[nH]1`, the Potency entry is “inactive”.

In the case of `C=CCn1c(C)cc(C2=NNC(=NCC)SC2)c1C`, the Potency is 1.64 µM (active).

Consider `Cc1cc(C(=O)N/N=C/c2ccccn2)c2ccccc2n1`, for which the Potency result was “inactive”.

As for `COc1cccc(C=CC(=O)C=CC=Cc2ccccc2)c1`, the Potency result is “inactive”.

Consider `CCc1ccc(C(CNc2nc(C(F)(F)F)nc3ccccc23)N(C)C)cc1` (configuration not stated), for which the Potency is 10 µM (active).

With `CCOc1ccc(NC(=O)CN(C)C(=O)Cc2sc(C)nc2-c2ccc(F)cc2)cc1OCC`, the Potency result was “inactive”.

As to `CCCN(CCC)c1nc2c(C)cccn2c(=O)c1/C=C1/SC(=S)N(Cc2ccco2)C1=O`, the Potency result is “inactive”.

Regarding `Cc1onc(-c2ccccc2Cl)c1C(=O)OCc1nnc(-c2ccccc2)o1`, the Potency entry is “inactive”.

For `O=C(NCCS(=O)(=O)N1CCN(c2ccc(F)cc2)CC1)c1ccc2c(c1)OCO2`, the Potency entry is “inactive”.

On to `CCOc1ccc(-n2c(SCC(=O)Nc3cc(C(=O)O)ccc3Cl)nc3ccccc3c2=O)cc1`, for which the Potency result was “inactive”.

Take `CCOc1ccc(NC(=O)COC(=O)C2CCC(=O)N2)c([N+](=O)[O-])c1` (configuration not stated): the Potency result is “inactive”.

For `O=C(Nc1ccc2c(c1)OCCO2)c1ccc(Cl)c(S(=O)(=O)N2CCCCC2)c1`, the Potency is 20.6 µM (active).

As for `COc1ccc2oc(C(=O)N(CC(C)C)C3CCS(=O)(=O)C3)c(C)c2c1` (configuration not stated), the Potency result was “inactive”.

Regarding `CC(C)(CO)CNC(=O)c1ccc2[nH]c(O)c(N=Nc3ccc(S(N)(=O)=O)cc3)c2c1`, the Potency was 1.58 µM (active).

Consider `CC(/C=C/c1ccccc1)=N\NC(=O)C1CC1(C)c1ccccc1` (configuration not stated), for which the Potency was 1.03 µM (active).

Turning to `Cc1ccc(NC(=O)C(C)OC(=O)C2CC3CCCC(C2)C3=O)cc1S(=O)(=O)N1CCOCC1` (configuration not stated), the Potency result was “inactive”.

For the molecule `CSc1ncc(C(=O)Nc2ccc(C)cc2C)c(C)n1`, the Potency entry was “inactive”.

Regarding `O=C(Cc1c(Cl)cccc1Cl)NC1CC1`, the Potency result was “inactive”.

Regarding `Oc1cccc(CCc2ccccn2)c1`, the Potency entry is “inactive”.

On to `OC(COc1ccc2ccccc2c1)Cn1cncn1` (configuration not stated), for which the Potency entry was “inactive”.

For `O=C(COC(=O)c1ccc(F)cc1)Nc1nc2ccc([N+](=O)[O-])cc2s1`, the Potency entry was “inactive”.

Take `CC(Nc1nc(N2CCOCC2)nc2ccccc12)c1ccccc1` (configuration not stated): the Potency entry is “inactive”.

For the molecule `CC(=O)c1ccc(OCCCC(=O)Nc2ccc(C)c(S(=O)(=O)N3CCOCC3)c2)cc1`, the Potency entry is “inactive”.

As for `CCOC(=O)CN1C(C(=O)c2ccccc2)=C(OC(=O)C(C)(C)C)c2ccccc2S1(=O)=O`, the Potency result is “inactive”.

`CCOC(=O)C1CCCN(C(=O)C2CCN(S(=O)(=O)c3ccc(Cl)c(C(F)(F)F)c3)CC2)C1` (configuration not stated): the Potency result was “inactive”.

With `CN(C)S(=O)(=O)c1cccc(NC(=S)N/N=C/C(=O)c2ccccc2)c1`, the Potency result is “inactive”.

Turning to `CSCCC(NC(=O)COc1ccccc1)C(=O)OCc1ccc(Cl)cc1` (configuration not stated), the Potency result was “inactive”.

For the molecule `c1ccc2c(c1)[I+]c1ccccc1-2`, the Potency is 0.259 µM (active).

Take `CS(=O)(=O)c1ccc2nc(NC(=O)c3ccc(N4CCCC4=O)cc3)sc2c1`: the Potency result was “inactive”.

In the case of `COCCn1cnnc1SCC(=O)Nc1cccc(S(=O)(=O)N2CCCCC2)c1`, the Potency result is “inactive”.

On to `O=C(N/C(=C/c1ccc(Cl)cc1)C(=O)N1CCCCC1)c1ccco1`, for which the Potency entry is “inactive”.

On to `COc1ccc(-c2cc(C(=O)n3cnc4ccccc43)c3ccccc3n2)cc1`, for which the Potency entry is “inactive”.
